Results taken from PubChem BioAssay (NCATS).
Records with an inconclusive call do not appear. The source made the active and inactive calls. Calls follow the shape of the dose curve; as a rule, active = well fitted curve in the direction sought with a large enough effect; inconclusive = small, poorly fitted or top-dose-only effect, or another doubt; inactive = no such curve, though single readings can be large; an effect the other way counts as inactive or inconclusive.

Tests used:
MKL-2 = experiment: qHTS assay to identify novel small-molecules to repurpose for Merkel cell carcinoma treatment (AID 1296009); details: MCC and control cell lines, CellTiter-Glo viability, 72 h; series mostly up to 46 µM; also: nearly all actives have a fitted effect of over 60% in size
How it was run: (§1)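 Dose-response viability screen; 72 hr exposure at 37 degree celsius; CellTiter-Glo added, 10 min room temperature, luminescence read; RLUs scaled between no-cell and DMSO wells.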

NIH3T3 = experiment: as above; details: MCC and control cell lines, CellTiter-Glo viability, 72 h; at 44.8 µM (top of the series) unless noted
How it was run: as §1

UISO = experiment: as above; details: MCC and control cell lines, CellTiter-Glo viability, 72 h; series mostly up to 46 µM
How it was run: as §1

WaGa = experiment: as above; details: MCC and control cell lines, CellTiter-Glo viability, 72 h; series mostly up to 46 µM
How it was run: as §1

C33A = experiment: Primary qHTS to identify gynecologic anti-cancer compounds using libraries of approved drugs and bioactive compounds (AID 1345084); details: Gynecologic cancer cell panel viability, ATPlite luminescence, 48 h; series mostly up to 57.5 µM; also: nearly all actives have a fitted effect of over 55% in size
How it was run: (§2)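 48 h compound exposure at 37 C, 5% CO2; five-point qHTS. ATPlite luminescence readout of cell ATP.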

CASKI = experiment: as above; details: Gynecologic cancer cell panel viability, ATPlite luminescence, 48 h; series mostly up to 57.5 µM
How it was run: as §2

Es-2 = experiment: as above; details: Gynecologic cancer cell panel viability, ATPlite luminescence, 48 h; series mostly up to 57.5 µM
How it was run: as §2

HeLa = experiment: as above; details: Gynecologic cancer cell panel viability, ATPlite luminescence, 48 h; series mostly up to 57.5 µM
How it was run: as §2

Hek293T = experiment: as above; details: Gynecologic cancer cell panel viability, ATPlite luminescence, 48 h, control line for the selectivity index; series mostly up to 57.5 µM
How it was run: as §2

JEG-3 = experiment: as above; details: Gynecologic cancer cell panel viability, ATPlite luminescence, 48 h; series mostly up to 57.5 µM
How it was run: as §2

OV90 = experiment: as above; details: Gynecologic cancer cell panel viability, ATPlite luminescence, 48 h; series mostly up to 57.5 µM
How it was run: as §2

PA-1 = experiment: as above; details: Gynecologic cancer cell panel viability, ATPlite luminescence, 48 h; series mostly up to 57.5 µM
How it was run: as §2

SKOV3 = experiment: as above; details: Gynecologic cancer cell panel viability, ATPlite luminescence, 48 h; series mostly up to 57.5 µM
How it was run: as §2

Tov-21-G = experiment: as above; details: Gynecologic cancer cell panel viability, ATPlite luminescence, 48 h; series mostly up to 57.5 µM
How it was run: as §2

Tov112D = experiment: as above; details: Gynecologic cancer cell panel viability, ATPlite luminescence, 48 h; series mostly up to 57.5 µM
How it was run: as §2

[1] = Drug repurposing screens with cells derived from glioblastoma tumor samples (AID 1345199); details: GBM patient neurospheres viability, ATP luminescence, 48 h; also: nearly all actives have a fitted effect of over 40% in size; also: potency is read from the fitted curve at half-maximal effect
How it was run: (§3)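 Primary testing used CD133+ neurospheres from four GBM patients, seven concentrations, 48 h exposure and ATP-based viability; confirmation added three slower-growing patient lines.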

astro = experiment: as above; details: viability, ATP luminescence, 48 h; series mostly up to 45.9 µM
How it was run: as §3

CAOV3 = experiment: Primary qHTS to identify gynecologic anti-cancer compounds using libraries of approved drugs and bioactive compounds (AID 1345084); details: Gynecologic cancer cell panel viability, ATPlite luminescence, 48 h; series mostly up to 57.5 µM; also: nearly all actives have a fitted effect of over 55% in size
How it was run: as §2

[2] = at 45.9 µM (top of the series), tumour line B
[3] = at 45.9 µM (top of the series), tumour line D
[4] = at 46 µM (top of the series), tumour line A
[5] = at 46.1 µM (top of the series), tumour line C
[6] = at 20 µM (top of the series), tumour line C
[7] = at 21.2 µM (top of the series), tumour line B
[8] = at 21.2 µM (top of the series), tumour line D
[9] = at 21.3 µM (top of the series), tumour line A
% is scaled to controls: 0 for no effect and ±100 for the full control effect.

CC1(C)S[C@@H]2[C@H](NC(=O)Cc3ccccc3)C(=O)N2[C@H]1C(=O)O (tested in a mixture with another compound)
inactive: Potency (MKL-2) | outcome (NIH3T3) | Potency (UISO) | Potency (WaGa) | Potency (C33A) | Potency (CASKI) | Potency (Es-2) | Potency (HeLa) | Potency (Hek293T) | Potency (JEG-3) | Potency (OV90) | Potency (PA-1) | Potency (SKOV3) | Potency (Tov-21-G) | Potency (Tov112D) | activity, negative = cell killing [1, 2] -3.74% | activity, negative = cell killing [1, 3] -13.1% | activity, negative = cell killing [1, 4] -22.7% | activity, negative = cell killing [1, 5] -9.44% | Potency (astro)

CCOC(CN1CCN(CC(C)C(=O)c2ccccc2)CC1)c1ccccc1 (stereo not given)
active: Potency ([1]; tumour line A) 12.6 µM
inactive: Potency (MKL-2) | outcome (NIH3T3) | Potency (UISO) | Potency (WaGa) | Potency (C33A) | Potency (CAOV3) | Potency (CASKI) | Potency (Es-2) | Potency (HeLa) | Potency (Hek293T) | Potency (JEG-3) | Potency (OV90) | Potency (PA-1) | Potency (SKOV3) | Potency (Tov-21-G) | Potency (Tov112D) | activity, negative = cell killing [1, 2] -10.2% | Potency (astro)

C#CCN(C)Cc1ccccc1
inactive: Potency (MKL-2) | Potency (UISO) | Potency (WaGa) | Potency (C33A) | Potency (CAOV3) | Potency (CASKI) | Potency (Es-2) | Potency (HeLa) | Potency (Hek293T) | Potency (JEG-3) | Potency (OV90) | Potency (PA-1) | Potency (SKOV3) | Potency (Tov-21-G) | Potency (Tov112D) | activity, negative = cell killing [1, 6] -8.08% | activity, negative = cell killing [1, 7] -12.4% | activity, negative = cell killing [1, 8] -7.66% | activity, negative = cell killing [1, 9] -32.1% | Potency (astro)

O=C(O)c1ccccn1
inactive: Potency (MKL-2) | outcome (NIH3T3) | Potency (UISO) | Potency (WaGa) | Potency (C33A) | Potency (CAOV3) | Potency (CASKI) | Potency (Es-2) | Potency (HeLa) | Potency (Hek293T) | Potency (JEG-3) | Potency (OV90) | Potency (PA-1) | Potency (Tov-21-G) | Potency (Tov112D) | activity, negative = cell killing [1, 2] -12% | activity, negative = cell killing [1, 3] -3.68% | activity, negative = cell killing [1, 4] -22.3% | activity, negative = cell killing [1, 5] 1.95% | Potency (astro)

NS(=O)(=O)c1cc2c(cc1Cl)NC(CSCc1ccccc1)=NS2(=O)=O
inactive: Potency (MKL-2) | outcome (NIH3T3) | Potency (UISO) | Potency (WaGa) | Potency (C33A) | Potency (CASKI) | Potency (Es-2) | Potency (HeLa) | Potency (Hek293T) | Potency (JEG-3) | Potency (OV90) | Potency (PA-1) | Potency (SKOV3) | Potency (Tov-21-G) | Potency (Tov112D) | activity, negative = cell killing [1, 6] 5.29% | activity, negative = cell killing [1, 7] -6.25% | activity, negative = cell killing [1, 8] -24.5% | activity, negative = cell killing [1, 9] -18.3% | Potency (astro)

CN(N=O)C(=O)N[C@@H]1[C@@H](O)[C@H](O)[C@@H](CO)O[C@@H]1O
inactive: Potency (MKL-2) | outcome (NIH3T3) | Potency (UISO) | Potency (WaGa) | Potency (C33A) | Potency (CAOV3) | Potency (CASKI) | Potency (Es-2) | Potency (HeLa) | Potency (Hek293T) | Potency (JEG-3) | Potency (OV90) | Potency (PA-1) | Potency (Tov-21-G) | Potency (Tov112D) | activity, negative = cell killing [1, 6] -1.98% | activity, negative = cell killing [1, 7] -12% | activity, negative = cell killing [1, 8] 1.48% | activity, negative = cell killing [1, 9] -15.9% | Potency (astro)

COc1ccc2[nH]c(S(=O)Cc3ncc(C)c(OC)c3C)nc2n1 (stereo not given)
inactive: Potency (MKL-2) | outcome (NIH3T3) | Potency (UISO) | Potency (C33A) | Potency (CAOV3) | Potency (CASKI) | Potency (Es-2) | Potency (HeLa) | Potency (Hek293T) | Potency (JEG-3) | Potency (OV90) | Potency (PA-1) | Potency (SKOV3) | Potency (Tov-21-G) | Potency (Tov112D) | activity, negative = cell killing [1, 2] -28.9% | activity, negative = cell killing [1, 3] -21.6% | Potency (astro)
active: Potency ([1]; tumour line A) 11.2 µM

[O-][n+]1cccc(CO)c1
inactive: Potency (MKL-2) | outcome (NIH3T3) | Potency (UISO) | Potency (WaGa) | Potency (C33A) | Potency (CASKI) | Potency (Es-2) | Potency (HeLa) | Potency (Hek293T) | Potency (JEG-3) | Potency (OV90) | Potency (PA-1) | Potency (Tov-21-G) | Potency (Tov112D) | activity, negative = cell killing [1, 2] -6.72% | activity, negative = cell killing [1, 3] -10.2% | activity, negative = cell killing [1, 4] -20.8% | activity, negative = cell killing [1, 5] -13.8% | Potency (astro)

Cc1ccc(C(C)C)cc2c(C)ccc1-2
inactive: Potency (MKL-2) | outcome (NIH3T3) | Potency (UISO) | Potency (WaGa) | Potency (C33A) | Potency (CAOV3) | Potency (CASKI) | Potency (Es-2) | Potency (HeLa) | Potency (Hek293T) | Potency (JEG-3) | Potency (OV90) | Potency (PA-1) | Potency (Tov-21-G) | Potency (Tov112D) | Potency (astro)

NC(CSCC(=O)O)C(=O)O (stereo not given)
inactive: Potency (MKL-2) | outcome (NIH3T3) | Potency (UISO) | Potency (WaGa) | Potency (C33A) | Potency (CASKI) | Potency (Es-2) | Potency (HeLa) | Potency (Hek293T) | Potency (JEG-3) | Potency (OV90) | Potency (PA-1) | Potency (SKOV3) | Potency (Tov-21-G) | Potency (Tov112D) | activity, negative = cell killing [1, 2] -1.36% | activity, negative = cell killing [1, 3] -6.13% | activity, negative = cell killing [1, 4] -25.4% | activity, negative = cell killing [1, 5] -7.6% | Potency (astro)

CC(C)(C)NCC(O)COc1ccc(NC(=O)NC2CCCCC2)cc1 (stereo not given)
inactive: Potency (MKL-2) | outcome (NIH3T3) | Potency (UISO) | Potency (WaGa) | Potency (C33A) | Potency (CASKI) | Potency (Es-2) | Potency (HeLa) | Potency (Hek293T) | Potency (JEG-3) | Potency (OV90) | Potency (PA-1) | Potency (SKOV3) | Potency (Tov-21-G) | Potency (Tov112D) | activity, negative = cell killing [1, 2] -25.7% | Potency (astro)
active: Potency ([1]; tumour line A) 31.6 µM

O=C(O)[C@@H]1CSCN1
inactive: Potency (MKL-2) | outcome (NIH3T3) | Potency (UISO) | Potency (WaGa) | Potency (C33A) | Potency (CASKI) | Potency (Es-2) | Potency (HeLa) | Potency (Hek293T) | Potency (JEG-3) | Potency (OV90) | Potency (PA-1) | Potency (SKOV3) | Potency (Tov-21-G) | Potency (Tov112D) | activity, negative = cell killing [1, 2] 0.874% | activity, negative = cell killing [1, 3] 4.12% | activity, negative = cell killing [1, 5] -12.1% | Potency (astro)
